# Source: the supplement of paper PMC11219838
# Tested on: Caenorhabditis elegans L1 (N2)
# Test: survival and reproduction score of C. elegans L1 (0: 0-10 living worms, 1: 11-20, 2: 21-50, 3: >50, 4: overgrown) (score 0-4); higher = more worms, less nematicidal, active = 1 or less; extreme values may be limits of the assay
# Conditions: 60 µM; 6 days; temperature: 20 °C
# Summary of the method: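 Each 96-well well received about 20 synchronized N2 L1 worms of C. elegans, E. coli HB101 and liquid NGM, plus compound pinned to 60 µM final (0.6% v/v DMSO). Sealed plates were incubated with shaking at 200 rpm, 20 °C, for 6 days. Survival and reproduction were rated under a dissection microscope as an ordinal score of living worms per well, averaged across biological replicates. The scale spanned 0 (0–10 worms) to 4 (overgrown, starved), and there were two replicates.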
row,SMILES,survival and reproduction score
1,CCOC(=O)c1sc(NC(=O)CSc2nnc(-c3ccc(Cl)cc3)o2)c(C#N)c1C,4 (inactive)
2,Clc1ccccc1-c1noc(-c2ccccc2Cl)n1,2 (inactive)
3,COc1ccc(Cl)cc1-c1noc(COc2ccccc2)n1,4 (inactive)
4,Fc1ccc(CSc2nnc(-c3ccccn3)o2)cc1,4 (inactive)
5,COc1ccc(-c2nnc(SCC(=O)Nc3ccccc3C(C)C)o2)cc1,4 (inactive)
6,COc1ccc(-c2nnc(SCC(=O)Nc3ccc(Br)cc3C(C)C)o2)cc1,4 (inactive)
7,Clc1ccc(SCc2nc(-c3ccccc3)no2)cc1,0 (active)
8,COc1cccc(-c2noc(CSc3ccccc3)n2)c1,4 (inactive)
9,COc1nc(C)ccc1-c1noc(-c2ccc(C)cc2)n1,4 (inactive)
10,COc1ccc(-c2nc(C3CCCCC3)no2)cc1,4 (inactive)
11,COc1ccccc1-c1noc(-c2ccccc2C)n1,4 (inactive)
12,Cc1ccccc1-c1noc(-c2cccc(Br)c2)n1,4 (inactive)
13,COc1nc(C)ccc1-c1noc(-c2ccccc2Cl)n1,4 (inactive)
14,Cc1nc(CSc2nnc(-c3ccccc3)o2)cs1,4 (inactive)
15,Cc1ccccc1OCc1nc(-c2ccc3c(c2)OCO3)no1,4 (inactive)
16,CCOc1cc(-c2noc(-c3ccncc3)n2)ccc1OC,4 (inactive)
17,COc1ccc(-c2nnc(SCc3ccccc3C)o2)cc1,4 (inactive)
18,Clc1ccccc1CSc1nnc(-c2ccncc2)o1,4 (inactive)
19,Cn1c(SCc2nc(-c3ccc(Br)cc3)no2)nnc1-c1ccco1,4 (inactive)

row,SMILES,survival and reproduction score
1,O=C(CSc1nnc(-c2ccc(Br)cc2)o1)OCc1ccccc1,4 (inactive)
2,CCOc1ccc(-c2nc(-c3ccc(C)cc3)no2)cc1,0 (active)
3,CCOc1nc(-c2ccccc2)ccc1-c1noc(CC)n1,4 (inactive)
4,Cc1ccc(OC(C)c2nc(-c3ccncc3)no2)cc1C (stereo not drawn),4 (inactive)
5,CNC(=O)c1ccccc1-c1nc(-c2ccccc2Cl)no1,4 (inactive)
6,Brc1ccc(-c2noc(COc3ccc4c(c3)OCO4)n2)cc1,4 (inactive)
7,CCCC(=O)Nc1ccccc1-c1nc(-c2ccccn2)no1,4 (inactive)
8,CCC(=O)Nc1ccccc1-c1nc(-c2ccccn2)no1,4 (inactive)
9,c1ccc(COc2cccc(-c3nc(-c4ccncc4)no3)c2)cc1,4 (inactive)
10,Cc1ccccc1-c1nc(-c2cccc(NC(=O)c3cccs3)c2)no1,4 (inactive)
11,O=C(CSc1nnc(-c2ccc(Br)cc2)o1)Nc1nccs1,4 (inactive)
12,Cc1ccc(C(=O)Nc2ccccc2-c2nc(-c3cccnc3)no2)cc1C,4 (inactive)
13,CCOc1nc(-c2ccc(C)cc2)ccc1-c1noc(-c2ccco2)n1,4 (inactive)
14,COc1ccc(-c2nnc(SCC(=O)Nc3ccc(C(C)C)cc3)o2)cc1,4 (inactive)
15,Cc1cccc(-c2noc(COc3ccc(Cl)cc3)n2)c1,4 (inactive)
16,Cc1ccccc1CSc1nnc(-c2ccco2)o1,0 (active)
17,COc1ccc(-c2noc(-c3ccccc3C)n2)cc1,0 (active)
18,Fc1ccc(-c2nc(-c3ccc(Br)cc3)no2)cc1,3 (inactive)
19,Brc1ccccc1-c1nc(-c2ccccc2)no1,0 (active)
